Assay outcomes as filed in PubChem.
Most compounds without a hit are left out; they make up all but 21% or so of the library.
RORg inh: ROR gamma (mouse) transcription inhibition; P51450; Drosophila S2 Gal4-RORgamma UAS-luciferase reporter, 20 h; Potency, µM (highest dose often 53.6 µM), usual class: inhibitors; 5.4% of 310,000 active; AID 2551; also: nearly all actives have a fitted effect of over 60% in size
Target sequence (P51450 whole entry, looked up, the tested form may be a part): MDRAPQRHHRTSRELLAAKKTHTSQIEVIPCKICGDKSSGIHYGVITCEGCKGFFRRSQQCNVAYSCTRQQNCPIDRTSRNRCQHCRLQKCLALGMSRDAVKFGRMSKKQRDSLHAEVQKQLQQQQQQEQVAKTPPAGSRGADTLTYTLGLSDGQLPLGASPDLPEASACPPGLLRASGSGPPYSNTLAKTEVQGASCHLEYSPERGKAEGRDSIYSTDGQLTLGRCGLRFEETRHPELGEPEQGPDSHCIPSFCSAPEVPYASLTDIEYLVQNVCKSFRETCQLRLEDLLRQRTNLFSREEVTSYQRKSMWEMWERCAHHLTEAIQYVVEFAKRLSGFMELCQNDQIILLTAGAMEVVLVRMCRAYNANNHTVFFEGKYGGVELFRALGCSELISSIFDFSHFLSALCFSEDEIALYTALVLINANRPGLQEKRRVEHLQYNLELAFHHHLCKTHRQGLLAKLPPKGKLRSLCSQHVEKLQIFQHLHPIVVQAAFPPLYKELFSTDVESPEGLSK
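In this cell-based reporter format, copper sulfate (700 uM final) drives Gal4–ROR gamma fusion expression from a metallothionein promoter in Drosophila Schneider cells; compounds preincubated 1 hr, reporter read after 20 hr at ambient temperature.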
DT40 TDP1 no CPT: qHTS for Inhibitors of human tyrosyl-DNA phosphodiesterase 1 (TDP1): qHTS in cells in absence of CPT | 15% of 420,000 active | DT40 Tdp1-/- hTDP1 cells, no CPT, ATP luminescence, 48 h | Potency, µM (titrated, usually from 46.2 µM), usual class: inhibitors; also: nearly all actives have a fitted effect of over 55% in size
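Growth kinetics read by CellTiter-Glo luminescence after ≥48 hr at 37 °C. Cells: DT40 Tdp1-/- stably carrying human TDP1, 400 per well, compound exposure in the absence of CPT (DMSO vehicle).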
Gal4-VP16 FLuc: counter-screen for ROR gamma inhibitors: Gal4-VP16 reporter | Drosophila S2 Gal4-VP16 UAS-luciferase, luminescence, 20 h | Potency, µM (top dose mostly 53.6 µM), most hits filed as inhibitors | 3.5% of 310,000 active | AID 2546;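 also: Gal4-VP16 expression switched on by copper sulfate through the metallothionein promoter; nearly all actives have a fitted effect of over 50% in size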
ELG1 repair inh: inhibitors of ELG1-dependent DNA repair in HEK293T cells; AID 504467; 2.3% of 330,000 active; HEK293T ELG1-luciferase reporter, luminescence, 16 h; DNA damage induced by 5-fluorouridine; Potency, µM (doses to about 46.1 µM), actives largely listed as inhibitors; also: nearly all actives have a fitted effect of over 55% in size
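Cells (2,000 per well) received 5-fluorouridine plus test compound or DMSO and were incubated 16 hr at 37 °C, 5% CO2. Luciferase activity was read by luminescence 30 min after ONE-Glo addition; signal suppression marked inhibition of damage-induced ELG1 function.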
TDP1 cell CPT: growth inhibition of DT40 Tdp1-/-;hTDP1 cells with camptothecin (screen for TDP1 inhibitors) | 12% of 420,000 active | AID 686979 | chicken DT40 Tdp1-/-;hTDP1 cells + 20 nM CPT, ATP luminescence, 48 h | Potency, µM (series often up to 46.2 µM), hits mostly inhibitors; also: nearly all actives have a fitted effect of over 55% in size
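Chicken DT40 Tdp1-/- cells stably complemented with human TDP1 were seeded at 400 cells/well in medium containing 20 nM camptothecin, exposed to pin-transferred compounds, and grown at 37 °C for at least 48 hr. Viability was read as ATP luminescence.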
IL1B secr inh: inflammasome signaling inhibition, IL-1 beta readout; THP-1 LPS/ATP IL-1B secretion, AlphaLISA, 16 h; active compounds read low; activity change, % at 57.5 µM; 4.7% of 360,000 active; in the data active = activity change below about -50%; inconclusive = mostly about -30% to -49%
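Secreted IL-1B measured by AlphaLISA bead assay after 16 h compound exposure of THP-1 cells; compounds (final up to 57.5 uM) added 1 h before LPS (250 ng/mL) and ATP (1.25 mM) stimulation; lower signal means less secretion.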
Hits are given with their value; i = inactive; ? = inconclusive; nt = no result given; [ ] = remark or other dose. Unless noted, calls follow the shape of the dose curve; as a rule, active = well fitted curve in the direction sought with a large enough effect; inconclusive = small, poorly fitted or top-dose-only effect, or another doubt; inactive = no such curve, though single readings can be large; an effect the other way counts as inactive or inconclusive.

SMILES	RORg inh	DT40 TDP1 no CPT	Gal4-VP16 FLuc	ELG1 repair inh	TDP1 cell CPT	IL1B secr inh
N#CC1=C(N)Oc2cc(O)ccc2C1c1cccs1 (stereo unspecified)	?	?	i	i	?	i
O=C(CSc1nnc2c(n1)[nH]c1ccccc12)N1CCCCC1	i	i	i	i	i	i
CC1=C(C(=O)Nc2ccc(F)cc2F)C2(CCCCCC2)OC1=O	nt	i	nt	nt	i	nt
CC1(c2nc3ccccc3[nH]2)CCC(=O)N1Cc1cccs1 (stereo unspecified)	nt	i	nt	nt	i	i
CC1CCCCN1CC(O)COc1ccc(OCC(O)CN2CCCCC2C)cc1 (stereo unspecified)	i[1.91 µM]	i	i	?	i	i
C/C=C1/C(=O)C[C@@H]2[C@H]3CCC4=CC(=O)CC[C@]4(C)[C@@H]3CC[C@]12C	nt	14.6µM	nt	nt	?	nt
c1ccc2c(c1)CCN(C1=Nc3cccc4cccc1c34)C2	?	?	i	?	?	-91.0
O=C(Nc1nc2ccccc2s1)c1ccc([N+](=O)[O-])o1	i	8.2µM	i	?	15µM	-68
CCCCCCOC(=O)CC1CC(C(C)=O)C1(C)C (stereo unspecified)	nt	?	nt	nt	i	i
O=Cc1c(SCCO)nc2ccccn2c1=O	i	i	i	i	i	i
COc1ccc(-n2cc(C(=O)NC(C)c3ccccc3)c3ccccc3c2=O)cc1 (stereo unspecified)	nt	?	nt	nt	18.4µM	nt
CCC1CCCCN1C(=O)c1ccc(OC2CCN(C(=O)C3CC3)CC2)cc1 (stereo unspecified)	i	?	i	?	?	i
COC(=O)c1ccc2c(c1)N(Cc1cc(C)ccc1C)C(=O)c1ccccc1S2=O (stereo unspecified)	i	nt	i	i	nt	nt
O=C1N[C@@H](Cc2c[nH]c3ccccc23)C(=O)N[C@H]1Cc1c[nH]c2ccccc12	i	i[9.04 µM]	i	nt	i[9.04 µM]	nt
COc1cccc(N/C=C/C(=O)c2ccc(Br)cc2)c1	nt	?	nt	nt	i	i
Cc1ccc(S(=O)(=O)NNC(=O)c2ccccc2O)cc1	11µM	i	i	i	i	i
COc1ccc(-c2ccc3c(N)c(C(=O)NC(C)C)sc3n2)cc1OC	i	16µM	i	i	i	nt
CCOC(=O)CN1C(=O)C(C)(C)Oc2ccc(C(=O)Nc3ccccc3OC)cc21	i	23µM	i	18µM	16µM	i
CCN(CC)S(=O)(=O)c1ccc(N2CCOCC2)c(NC(=O)COc2ccccc2C)c1	nt	18.4µM	nt	5.8µM	20.6µM	-55.8
O=[N+]([O-])c1ccc(N/N=C2\CC3CC=CC23)c([N+](=O)[O-])c1 (stereo unspecified)	i	16.4µM	i	?	13µM	i
Cc1cc(Cl)ccc1OCC(=O)OCC(=O)NC1CCS(=O)(=O)C1 (stereo unspecified)	nt	i	nt	i	i	i
CN(C)S(=O)(=O)c1ccc(F)c(C(=O)Nc2ccccc2C(=O)NC2CC2)c1	nt	?	nt	i	i	i
COC(=O)c1[nH]c2ccccc2c1NC(=O)CN1CCN(c2cccc(OC)c2)C(C)C1 (stereo unspecified)	i	18µM	i	?	23µM	i
CC1CN(C(=O)NCc2ccccc2)c2cc(Cl)ccc2O1 (stereo unspecified)	i	?	i	i	?	i
Cc1ccccc1OCC(O)Cn1c(N2CCCCC2)nc2c1c(=O)[nH]c(=O)n2C (stereo unspecified)	i	8.2µM	i	i	?	i
SMILES	RORg inh	DT40 TDP1 no CPT	Gal4-VP16 FLuc	ELG1 repair inh	TDP1 cell CPT	IL1B secr inh
CCOC(=O)c1sc(NC(=O)Nc2ccccc2)cc1C	5µM	26µM	2.5µM	?	23µM	-117
O=C(Nc1cccc(Br)c1)c1ccc2c(c1)SC1=NS(=O)(=O)CCN12	nt	29µM	nt	?	23µM	-62
CCOC(=O)C1CCN(C(=O)c2cccc(S(=O)(=O)N3c4ccccc4CC3C)c2)CC1 (stereo unspecified)	nt	?	nt	i	?	i
O=C(CSc1nc2ccccc2s1)Nc1cc(S(=O)(=O)N2CCOCC2)ccc1Cl	i	?	i	23.1µM	?	i
CC(C)C[C@@H]1COc2cccc(N3CCC[C@@H]3CO)c2S(=O)(=O)N1	nt	?	nt	nt	i	i
Cc1cccc(COC[C@H](CC(C)C)N2CCN(C(=O)c3ccc(C(C)(C)C)cc3)CCC2=O)c1	nt	?	nt	nt	?	-70.2
CCC(=O)NC(NC(=S)Nc1cccc2cccnc12)C(Cl)(Cl)Cl (stereo unspecified)	i[10 µM]	15µM	i	i	18µM	i
c1ccc(Nc2c(-c3c[nH]c4ccccc34)nc3ccccn23)cc1	nt	12µM	nt	nt	15µM	nt
NC(=S)n1[nH]c(-c2ccc([N+](=O)[O-])cc2)c(N=Nc2ccc(O)cc2)c1=O	i	?	i	i	?	i
COc1ccc(CCNC(=O)c2ccc(Cn3c(=O)c4cccn4c4cccnc43)cc2)cc1OC	nt	?	nt	nt	i	nt
CC1CCN(C(=O)c2[nH]cnc2C(=O)NCCCCCNC(=O)OC(C)(C)C)CC1	nt	i	nt	i	?	i
Cc1ccc(C(=O)Nc2ccc3oc(-c4ccncc4)nc3c2)c(Cl)c1	nt	?	nt	nt	i	nt
O=C(c1[nH]ncc1-c1ccccc1)C1CO1 (stereo unspecified)	i	13µM	i	?	9.2µM	-72.8
COc1ccc(N2CC(C(=O)N/N=C/c3ccc(C)cc3)CC2=O)cc1 (stereo unspecified)	i	1.6µM	i	i	1.3µM	i
O=C(Nc1ccc(F)cc1)Nc1ccccc1F	i	?	i	?	?	i
COc1cc2[nH]c(C(=O)NCc3ccccc3)cc2c(OC)c1OC	i	?	i	i	i	-65
C#CC(C)(CC)NC(=O)Cn1nnc(-c2cccc(C(F)(F)F)c2)n1 (stereo unspecified)	?	i	i	?	?	i
Cc1cc(C)cc(NC(=S)NC2CC3CCCC(C2)N3C2CCCC2)c1 (stereo unspecified)	35µM	i	i	i	?	i
Cn1c(=O)c2c(-c3ccccc3)n3c(c2n(C)c1=O)C(c1ccc([N+](=O)[O-])cc1)Nc1ccccc1-3 (stereo unspecified)	nt	15µM	nt	nt	16µM	nt
CCOC(=O)c1c(NC(=O)/C=C/C(=O)O)sc(C)c1-c1ccc(C(C)(C)C)cc1	11µM	21µM	?	12µM	13µM	-106
O=C(O)c1ccc(O)cc1O	i	i	i	?	i	i
O=c1c2ccccc2[nH]c(=S)n1Cc1ccccc1Cl	3.5µM	i	5µM	i	i	i
CC(=O)Nc1cc2ccccc2oc1=O	i	i	i	i	i	i
OC(c1ccc(-c2ccccc2)cc1)c1ncc(-c2ccc(C(F)(F)F)cc2)[nH]1 (stereo unspecified)	nt	?	nt	nt	?	i
CCC(C)c1c(O)nc(SCC(=O)N2CCCCCC2)[nH]c1=O (stereo unspecified)	i	i	i	i	i	-51
O=C(c1ccc(N2CCCC2)c([N+](=O)[O-])c1)N1CCN(S(=O)(=O)c2ccccc2)CC1	nt	?	nt	?	i	?
CCc1ccc(-c2c(C)sc(NC(C)=O)c2C(N)=O)cc1	i	23µM	i	?	?	?
COc1cc(/C=C2/SC(=S)N(Cc3ccccc3)C2=O)ccc1OCC(=O)O	i	i	i	?	i	i
